Screening data: PubChem, National Center for Advancing Translational Sciences (NCATS)
Shown are actives, neighbours in structure and some others; about 16% of the full set was active somewhere.
TDP1 cell noCPT = qHTS for Inhibitors of human tyrosyl-DNA phosphodiesterase 1 (TDP1): qHTS in cells in absence of CPT. DT40 Tdp1-/- hTDP1 cells, no CPT, ATP luminescence, 48 h. Potency, µM (series often up to 46.2 µM), for the others: at the highest dose activity change, negative = growth inhibition, usual class: inhibitors. hit rate 15% among 420,000; further: potency means the concentration at half of the fitted maximal effect; on the % scale 0 is the no-effect control and ±100 the full control effect; nearly all actives have a fitted effect of over 55% in size
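Compound effects on proliferation are scored in DT40 Tdp1-/-;hTDP1 cells in the absence of CPT. ATP levels (CellTiter-Glo luminescence) are recorded after a ≥48 hr, 37 °C incubation.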
miR-21 reporter = qHTS Assay for Modulators of miRNAs and/orActivators of miR-21; HeLa miR-21 FLuc reporter, luciferase, 48 h; Potency, µM (doses to about 38.3 µM), without a hit: at the highest dose activity change, positive = activation, most hits filed as activators; 340,000 tested, under 10 active; AID 2288, 2010;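 further: % of control where 0% means no effect; miR-21 action dims this reporter so a rising signal means less miR-21 action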
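Compounds were titrated across several concentrations (up to approximately 40 uM) and incubated 48 hours with HeLa miR-21-FLuc reporter cells (miR-21 target sequence downstream of FLuc, endogenous miR-21). Readout was firefly luciferase luminescence after lytic detection reagent.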
TDP1 cell CPT = qHTS for Inhibitors of human tyrosyl-DNA phosphodiesterase 1 (TDP1): qHTS in cells in presence of CPT; chicken DT40 Tdp1-/-;hTDP1 cells + 20 nM CPT, ATP luminescence, 48 h; Potency, µM (highest dose often 46.2 µM), for the others: at the highest dose activity change, negative = growth inhibition, actives largely listed as inhibitors; hit rate 12% among 420,000; further: potency means the concentration at half of the fitted maximal effect; on the % scale 0 is the no-effect control and ±100 the full control effect; nearly all actives have a fitted effect of over 55% in size
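Chicken DT40 Tdp1-/- cells stably complemented with human TDP1 were seeded at 400 cells/well in medium containing 20 nM camptothecin, exposed to pin-transferred compounds, and grown at 37 °C for at least 48 hr. Viability was read as ATP luminescence.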
TDP1 block = qHTS Assay for Inhibitors of Tyrosyl-DNA Phosphodiesterase (TDP1). hit rate 0.28% among 350,000. AID 485290, 2010. Tyrosyl-DNA phosphodiesterase 1 (Homo sapiens), Q9NUW8. Potency, µM (top dose mostly 130 µM), for the others: at the top dose activity change, negative = inhibition, hits mostly inhibitors. recombinant TDP1, AlphaScreen DNA substrate cleavage; further: potency means the concentration at half of the fitted maximal effect; on the % scale 0 is the no-effect control and ±100 the full control effect; nearly all actives have a fitted effect of over 40% in size
Target sequence (Q9NUW8 whole entry, looked up): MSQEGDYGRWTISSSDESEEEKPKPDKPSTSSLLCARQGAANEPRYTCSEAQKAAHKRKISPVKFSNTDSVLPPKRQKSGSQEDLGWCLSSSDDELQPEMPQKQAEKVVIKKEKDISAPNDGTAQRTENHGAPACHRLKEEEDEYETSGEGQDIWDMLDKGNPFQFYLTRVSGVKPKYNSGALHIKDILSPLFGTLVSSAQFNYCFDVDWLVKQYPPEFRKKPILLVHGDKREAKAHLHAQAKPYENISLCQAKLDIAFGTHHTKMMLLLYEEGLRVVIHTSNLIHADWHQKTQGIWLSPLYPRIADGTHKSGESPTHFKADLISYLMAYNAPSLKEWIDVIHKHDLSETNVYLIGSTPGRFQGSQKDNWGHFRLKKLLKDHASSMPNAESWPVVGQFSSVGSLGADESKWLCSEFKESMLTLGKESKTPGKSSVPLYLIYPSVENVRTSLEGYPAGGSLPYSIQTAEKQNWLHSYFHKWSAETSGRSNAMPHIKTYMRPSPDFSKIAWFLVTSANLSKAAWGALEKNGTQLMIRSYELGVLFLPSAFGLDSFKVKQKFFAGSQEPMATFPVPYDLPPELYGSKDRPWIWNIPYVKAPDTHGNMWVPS
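Recombinant E. coli-expressed Tdp1 (1 nM) preincubated with compound 15 min at RT, then 5'-biotin/3'-phosphotyrosine-FITC DNA substrate (15 nM) added for 5 min. AlphaScreen beads (10 ug/ml) added, 10 min RT; tyrosine-FITC cleavage read as signal loss.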
uPA surface inh = qHTS for Inhibitors of Cell Surface uPA Generation | cell surface uPA generation assay, qHTS | Potency, µM (highest dose often 38.3 µM), for the others: at the top dose activity change, negative = inhibition, most hits filed as inhibitors | hit rate 0.31% among 330,000 | AID 540303, 2011; active means well fitted inhibition curve with a large enough effect; inconclusive means small, poorly fitted or top-dose-only effect; inactive means no such curve, though single readings can be large or run the other way; tested in mouse RAW 264.7 cells; further: potency means the concentration at half of the fitted maximal effect; on the % scale 0 is the no-effect control and ±100 the full control effect; nearly all actives have a fitted effect of over 55% in size
The depositor's hits bear a star; ? = inconclusive; / = not tested or not shown; [ ] = another dose, or the depositor's remark. Unless noted, the call rests on the fitted dose curve; in most records, active means well fitted curve in the direction sought with a large enough effect; inconclusive means small, poorly fitted or top-dose-only effect, or another doubt; inactive means no such curve, though single readings can be large; an effect the other way counts as inactive or inconclusive.

SMILES | TDP1 cell noCPT | miR-21 reporter | TDP1 cell CPT | TDP1 block | uPA surface inh
C/C(=N/O)c1ccccn1 | 0% | -1% | 8% | 6% | 4%
C[C@@]1(C(NC(=O)Cc2ccccc2)c2ccc(-c3ccccc3)cc2)C[C@H]1C1CCCCC1 (some centres not stated) | / | / | / | 1% | /
CC(C)(C)CC(C)(C)c1ccc(OCOCCOCCO)c(Cc2cc(C(C)(C)CC(C)(C)C)cc(Cc3cc(C(C)(C)CC(C)(C)C)ccc3OCOCCOCCO)c2OCOCCOCCO)c1 | / | / | / | 7%[56.1 µM] | /
CC(=O)Cc1nsc(NC(=O)c2ccc(-c3ccc(Cl)cc3Cl)o2)n1 | ? | -5% | -9% | 8% | 0%
Cc1cc(Nc2cccc([N+](=O)[O-])c2)c2cccc(C)c2n1 | 21µM* | 10% | ? | / | -3%
Cn1nnc2cc(NC(=O)Nc3ccccc3F)ccc21 | 16µM* | / | ? | / | /
CC(=O)Nc1cccc(C(=O)Nc2ccc(S(=O)(=O)N3CCCCC3)cc2)c1 | 15µM* | / | ? | 5% | 2%
Nc1nccnc1C(=O)OCC(=O)N1CCN(S(=O)(=O)c2ccc(Cl)cc2)CC1 | 1% | / | -4% | 2%[0.505 µM] | 6%
CCCC(=O)Nc1nc(C)c(-c2csc(Nc3ccc(Cl)cc3)n2)s1 | ? | 14% | 12µM* | 4% | -20%
CCOc1ccc(CCN2C(=O)C3C4CCC(O4)C3C2=O)cc1OCC (configuration not stated) | -29% | / | -2% | 0% | -3%
O=C(CCC(=O)Nc1ccc(Br)cc1)N/N=C/c1ccccc1O | 6.5µM* | 16% | ? | / | -7%
CCOc1ncccc1C(=O)N(C)CC1COc2ccccc2O1 (configuration not stated) | -8% | -3% | ? | 2% | -2%
COc1ccc(-n2nc(C(=O)NCC(=O)N(C)Cc3ccccc3)c3ccccc3c2=O)cc1 | ? | 9% | -22% | -8% | 0%
COc1cccc(C(=O)N/N=C(\CC(C)C)c2ccccc2)c1 | ? | -20% | ? | 3% | 7%
Cc1cc2c3c(ccc(C)c3n1)N=CN2c1ccccc1 | ? | -10% | -28% | 2% | -3%
COc1cccc(/C=N/Nc2ncnc3c2[nH]c2ccc(C)cc23)c1OC | 5.8µM* | -13% | 2.1µM* | / | -10%
COc1ccc(CCNC(=O)Cn2cc(S(=O)(=O)Cc3cccc(Cl)c3)c3ccccc32)cc1OC | 18µM* | ? | ? | 2% | /
CCN(C(=O)COC(=O)/C=C/c1ccco1)C1CCCCC1 | -15% | / | 1% | 20µM* | -2%
COc1ccc(CCNC(=O)CSCc2ccc([N+](=O)[O-])cc2)cc1OC | 26µM* | -13% | 26µM* | 5% | 2%
CC1CCCN(CCCNC(=O)c2ccc3c(c2)N(Cc2ccc(F)cc2)C(=O)c2ccccc2S3=O)C1 (configuration not stated) | ? | 0% | 16µM* | 4% | -8%
c1ccc(CSc2ccc3nnc(-c4cccnc4)n3n2)cc1 | ? | -10% | ? | 3% | 11%
CCN(c1ccccc1)S(=O)(=O)c1ccc(Cl)c(C(=O)NC2CCN(Cc3ccccc3)CC2)c1 | 6.5µM* | / | 9.2µM* | / | -14%
Cc1cccc(CC(=O)Nc2cccc(-c3nc4cccnc4s3)c2)c1 | ? | -6% | -15% | 0% | /
O=C(NCc1ccccc1Cl)C(=O)NCC(c1cccs1)S(=O)(=O)c1ccccc1 (configuration not stated) | 18µM* | 17% | 15µM* | 0% | /
COc1ccccc1NC(=O)CSC1CC(=O)N(c2ccc3c(c2)OCO3)C1=O (configuration not stated) | 6.5µM* | -5% | 4.6µM* | -2% | /
O=C(NCc1ccco1)c1ccc(Cn2c(=O)c3ccccc3n(Cc3ccc(Cl)cc3)c2=O)cc1 | ? | -15% | ? | -2% | -7%
